PubChem BioAssay (NCI)
Compounds without any hit were thinned out: in the full panel of roughly 83,000, 20% have a hit.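 The test compound was applied at a single concentration to cells in 96-well plates for 48 hours, and percent growth was recorded.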 Values without a mark were called inactive. The source made the active and inactive calls. How the source made its calls: active means growth percent below 10; inactive means the rest.

How the values were obtained:
Test in all cases: NCI-60 one-dose screen, 48 h (100 = growth as untreated, 0 = no growth, -100 = all killed)
Conditions in all cases: 10 µM unless noted
[1] = test system: NCI-H23 lung
[2] = test system: NCI-H226 lung
[3] = test system: NCI-H322M lung
[4] = test system: HOP-62 NSCLC
[5] = test system: NCI-H460 lung
[6] = test system: HOP-92 NSCLC
[7] = test system: NCI-H522 lung
[8] = test system: A549/ATCC NSCLC
[9] = test system: 786-0 renal
[10] = test system: COLO 205 colon
[11] = test system: DU-145 prostate
[12] = test system: K-562 leukemia
[13] = test system: MDA-MB-231 breast
[14] = test system: RXF 393 renal
[15] = test system: SF-268 CNS
[16] = test system: SF-295 CNS
[17] = test system: SF-539 CNS
[18] = test system: UACC-257 melanoma
[19] = test system: M14 melanoma
[20] = test system: MALME-3M melanoma

SMILES | growth [1] [%] | growth [2] [%] | growth [3] [%] | growth [4] [%] | growth [5] [%] | growth [6] [%] | growth [7] | growth [8] [%] | growth [9] [%] | growth [10] [%] | growth [11] [%] | growth [12] | growth [13] [%] | growth [14] [%] | growth [15] [%] | growth [16] [%] | growth [17] [%] | growth [18] [%] | growth [19] [%] | growth [20] [%]
O=C(O)c1cccc2c1-c1ccc(Cl)cc1C2 | 106 | 100 | 97.1 | 106 | 113 | 112 | 88.2% | 105 | 110 | 114 | 110 | 97.9% | 108 | 124 | 107 | 116 | 104 | 107 | 120 | –
COCCNC1=C(Cl)C(=O)c2ccccc2C1=O | 64.8 | 95.9 | 113 | 117 | 95.4 | 137 | 96.1% | 88.8 | 114 | 110 | 53.9 | 99.8% | 99.6 | 105 | 95.6 | 75.1 | 136 | 100 | 96.9 | –
Fc1cccc(-c2[nH]nc3nc(Nc4cccnc4)sc23)c1 | 43.3 | 70.8 | 65.1 | 55.4 | 21.2 | 86.4 | 16% | 37.8 | 53.6 | 15.7 | 29.4 | 21% | 78.2 | 44.5 | 60.6 | 27.4 | 24 | 72.4 | 45.5 | –
N#CC1C(=N)Cc2ccccc2-c2ccccc21 (configuration not stated) | 57.1 | 77.8 | 78.5 | 57.6 | 27 | 49.6 | 8.86% (active) | 42.1 | 65.6 | 51.4 | 75.8 | 16% | 57.2 | 58.4 | 61 | 49 | 63.4 | 51.5 | 16.2 | –
S=c1[nH]nc2ccccn12 | 104 | 122 | 105 | 102 | 109 | 100 | 82.3% | 106 | 112 | 118 | 114 | 92.6% | 103 | 119 | 117 | 108 | 99.1 | 108 | 108 | –
COC1=C(Br)C(=O)C(OC)=C(Br)C1=O | 105 | 102 | 98.1 | 111 | 106 | 153 | 86.3% | 102 | 103 | 110 | 109 | 31.7% | – | 119 | 111 | 111 | 108 | 94.4 | 105 | 102
Cc1c(C)c2c(c(C)c1NC(=O)CCCCCCC(=O)O)CCC(C)(CCCC(C)CCCC(C)CCCC(C)C)O2 (configuration not stated) | 85.7 | 95.2 | 91.7 | 109 | 69.7 | 82 | 52% | 20.4 | 75.2 | 98.4 | 86.1 | 39.2% | 101 | 98.9 | 78.3 | 71.4 | 89.9 | 95.2 | 82.7 | –
O=C1C=Cc2ncccc2C1=O | 70 | 81.8 | 97.7 | 99.7 | 111 | 97 | 88.8% | 105 | 103 | 54 | 78.9 | 0.688% (active) | – | 106 | 97 | 102 | 86.3 | 88.1 | 95.5 | 89.9
